# Laboratory results taken from PubChem BioAssay.
# Assay: reversal of MRP1-mediated doxorubicin resistance, pilot screen, H69AR cells, doxorubicin co-treatment (AID 601)
# Conditions: H69AR cells + 2 uM doxorubicin, CellTiter-Glo, 72 h; measured here: viability with 2 uM doxorubicin; at 10 µM; stronger effect = lower value
row,Structure (SMILES),viability [%]
1,O=C(NCC1CCCO1)C1CCC(CNS(=O)(=O)c2ccccc2)CC1 (centres undefined),84.8
2,COC(=O)CSc1ncccc1-c1nc2ccccc2[nH]1,91.5
3,O=C(CSc1nc(-c2ccco2)cc(C(F)(F)F)n1)N1CCCc2ccccc21,81.9
4,CC(=O)Nc1ccc(NC(=O)Cn2cnc3c(cnn3C(C)(C)C)c2=O)cc1,85.1
5,Cn1c(=O)[nH]c(=O)c2c1nc(N1CCOCC1)n2CC(O)COc1ccc2ccccc2c1 (centres undefined),89.9
6,OCC(O)CN1CCN(c2ccccc2)CC1 (centres undefined),94.5
7,NS(=O)(=O)c1cc2c(cc1Cl)NC(CSCc1ccccc1)=NS2(=O)=O,89.6
8,CN(CC(=O)N1CCCc2c1c(=O)oc1ccc(O)cc21)Cc1ccccc1,93.3
9,CCc1c(C)nc2ncnn2c1NCCc1ccc(OC)c(OC)c1,81.1
10,Cc1nn(-c2ccccc2)c2[nH]c(C(F)(F)F)cc(=O)c12,118
11,N#CCc1ccc(NC(=O)Nc2cccc(Cl)c2)cc1,105
12,c1coc(-c2nnc(-c3cccs3)o2)c1,87.9
13,COc1cc(SC)ccc1C(=O)Nc1ccccc1C#N,96.3
14,CCCCCn1c(CN2CCN(c3cccc(Cl)c3)CC2)nc2c1c(=O)n(C)c(=O)n2C,49.5
15,COc1ccccc1-n1c(SCC(=O)NC(C)(C)C)nnc1-c1ccco1,111
16,NS(=O)(=O)c1cc2c(cc1Cl)NC=NS2(=O)=O,95.9
17,Cc1cc(C)n(-c2nc3sc4c(c3c3nnc(SC(C)C)n23)CC(C)(C)OC4)n1,82
18,N=c1nc(N2CCCCC2)cc(N)n1O,92
19,CN(C)C(=O)Oc1ccc[n+](C)c1,81.6
20,O=S(=O)(c1cccs1)N1CCN(Cc2nc3ccccc3s2)CC1,101

row,Structure (SMILES),viability [%]
1,O=C(Nc1ccccc1C(=O)O)c1cccc(NC(=O)c2ccc(Br)o2)c1,94.4
2,COc1ccc(Cn2c(N)c(C#N)c3nc4ccccc4nc32)cc1OC,86.9
3,CC(=O)SCC(=O)N=c1sc2cc(F)ccc2n1C,96.1
4,C=CCOC(=O)C1=C(C)NC(=O)NC1c1cn(-c2ccccc2)nc1-c1cccs1 (centres undefined),94.7
5,O=S(=O)(NCc1cn2ccccc2n1)c1cc(F)ccc1F,87.2
6,COc1cc(C(=O)Nc2cc(-c3ccccc3)[nH]n2)cc(OC)c1OC,71.7
7,CC(C)(Oc1ccc(Cl)cc1)C(=O)NCc1ccncc1,88.7
8,O=C(CCNS(=O)(=O)c1ccc(Br)s1)N1CCCCC1,86.5
9,CCOc1ccc(NC(=O)CC2NCCNC2=O)cc1 (centres undefined),92.8
10,CC(=O)Nc1ccc(Cc2ccncc2)cc1,87.3
11,CCOC(=O)N1CCC(N(C(=O)Nc2cccc(OC)c2)C(C)CC)CC1 (centres undefined),95.5
12,Cc1nc(-c2coc3cc(OCC(=O)O)ccc3c2=O)cs1,89
13,Cc1ccc2nc(-c3ccc(S(=O)(=O)N4CCOCC4)cc3)cn2c1,98.5
14,Cc1[nH]nc2c1C(c1ccc(F)cc1)C1=C(CC(C)(C)CC1=O)N2 (centres undefined),87.8
15,CC(C)Oc1ccc2c(=O)c(-c3ccccc3)coc2c1,82.8
16,COc1ccc(-c2[nH]nc3c2C(c2ccncc2)C(C#N)=C(N)O3)cc1 (centres undefined),90
17,O=C(c1cccc2c1C(=O)N(Cc1cccnc1)C2)N1CCN(c2ccccc2)CC1,89.5
18,COc1ccc(OC)c(NS(=O)(=O)Cc2ccccc2)c1,112
19,O=C(Nc1ccc(F)cc1)N(CCCN1CCOCC1)Cc1cc2cc3c(cc2[nH]c1=O)OCO3,83.1
